# In the library only some 2.4% were active in any assay of this set; here they are far more common.
# PfG6PD inh = PfG6PD (Plasmodium falciparum) enzyme inhibition | PfGluPho enzyme, NADPH resazurin-diaphorase fluorescence | inhibition, % at 20 µM | hit rate 0.78% among 350,000;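 active = inhibition reaching at least a set limit at 20 µM in the primary screen, cut at about 59% in these data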
# APOBEC3A inh = inhibitors of human APOBEC3A DNA deaminase. P31941. recombinant A3A, FAM/TAMRA ssDNA deamination fluorescence. inhibition, % at 20 µM. hit rate 0.41% among 330,000. AID 493011;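 active = at least 40% inhibition at 20 µM here, with at most 30% in a related deaminase screen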
# Target sequence (P31941 whole entry, looked up): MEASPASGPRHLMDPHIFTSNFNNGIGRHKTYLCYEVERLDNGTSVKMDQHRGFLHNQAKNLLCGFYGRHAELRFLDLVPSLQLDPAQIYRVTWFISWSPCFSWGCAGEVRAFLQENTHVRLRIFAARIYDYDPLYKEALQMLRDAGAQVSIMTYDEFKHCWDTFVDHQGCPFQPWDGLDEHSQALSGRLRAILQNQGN
# A3G deaminase = blocks human APOBEC3G single-stranded DNA deamination; Q9HC16; recombinant A3G, ssDNA deamination FAM/TAMRA fluorescence; inhibition, % at 20 µM; hit rate 0.28% among 330,000; AID 493012;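 active = inhibition of at least 40% at 20 µM, with no more than 30% in the related APOBEC3A deaminase screen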
# PfM18AAP inh-1 = blocks P. falciparum M18 aspartyl aminopeptidase; AID 1822; inhibition, % at 7.35 µM; recombinant PfM18AAP, H-Glu-NHMec fluorogenic cleavage; hit rate 1.2% among 290,000;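 active = inhibition above the campaign mean inhibition over all tested compounds plus 3 SD, cut at about 28% in these data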
# CR mimetic SO = caloric restriction mimetics inhibiting age-related superoxide in yeast; AID 2690; superoxide response (% of plate mean), % at 10 µM; S. cerevisiae aged cells, superoxide DHE fluorescence; stronger effect = lower value; hit rate 0.18% among 330,000;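 active = superoxide response under a set limit, about three screen SD below normal, cut at about 65% in these data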;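 note: yeast aged for seven days with compound at 30 °C before DHE staining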
# PfM18AAP inh-2 = confirmation of Plasmodium falciparum M18 aspartyl aminopeptidase inhibitors; shares compounds with PfM18AAP inh-1; recombinant PfM18AAP, H-Glu-NHMec fluorogenic cleavage; inhibition, % at 7.35 µM; hit rate 28% among 2,400; AID 2170;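 active = mean inhibition over replicate wells above the hit cutoff set for the earlier primary screen, cut at about 29% in these data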
# CTSL1 confirm = Cathepsin L (human) inhibition, confirmation. inhibition, % at 5.96 µM. purified cathepsin L1, Z-Leu-Arg-MCA fluorescence. 2,400 tested, under 10 active. shares compounds with PfM18AAP inh-1;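 active = average inhibition across replicates above the hit cutoff set in the earlier primary screen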
# Target sequence (P07711 whole entry, looked up): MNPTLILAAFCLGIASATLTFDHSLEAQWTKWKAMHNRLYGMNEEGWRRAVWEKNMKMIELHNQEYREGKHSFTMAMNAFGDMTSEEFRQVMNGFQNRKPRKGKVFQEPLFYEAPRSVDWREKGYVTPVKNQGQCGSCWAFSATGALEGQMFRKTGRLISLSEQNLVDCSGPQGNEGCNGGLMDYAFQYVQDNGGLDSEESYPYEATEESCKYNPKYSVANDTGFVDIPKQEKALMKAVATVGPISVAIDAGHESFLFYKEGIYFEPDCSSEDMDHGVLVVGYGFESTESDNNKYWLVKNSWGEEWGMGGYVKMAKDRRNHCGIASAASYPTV
# Superoxide pick = confirmation of caloric restriction mimetics inhibiting yeast age-related superoxide | shares compounds with CR mimetic SO | S. cerevisiae aging, superoxide DHE fluorescence; stronger effect = lower value | superoxide response (% of plate), % at 10 µM | hit rate 1% among 850;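 active = superoxide signal below 65% of the plate average of sample wells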;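 note: cells aged with compound for 7 days at 30 degrees C before staining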
# DHE fluor count = counter-screen for compounds affecting DHE oxidation and fluorescence in yeast; shares compounds with CR mimetic SO; S. cerevisiae BY4741, flow cytometry; stronger effect = lower value; fluorescence response, % at 10 µM; 850 tested, under 10 active; AID 435000;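 active = fluorescence response below 15%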;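 note: lower means stronger quenching of DHE signal or ROS scavenging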
# APOBEC3A confirm = confirmation of human APOBEC3A DNA deaminase inhibitors | recombinant A3A, ssDNA deaminase UDG fluorescence assay | hit rate 63% among 1,400 | shares compounds with APOBEC3A inh | inhibition, % at 20 µM | AID 493151;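 active = inhibition reaching a set limit, 80% of the first screen's cutoff, at 20 µM in any replicate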
# UDG ctr A3A = inhibits UDG, flagging false APOBEC3A inhibitors; shares compounds with APOBEC3A inh; 1,000 tested, under 10 active; inhibition, % at 20 µM; UDG counterscreen, FAM/TAMRA uracil oligo fluorescence; call rule not given here
# A3G conf = confirmation of human APOBEC3G DNA deaminase inhibitors; shares compounds with A3G deaminase; recombinant A3G ssDNA deaminase, UDG/FAM-TAMRA fluorescence; inhibition, % at 20 µM; hit rate 72% among 890;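 active = inhibition reaching a set limit in any replicate at 20 µM, the limit being 80% of the first screen's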
# UDG A3G counter = counter-screen for APOBEC3G inhibitors: E. coli UDG; inhibition, % at 20 µM; shares compounds with A3G deaminase; 710 tested, under 10 active; UDG counterscreen, FAM/TAMRA oligo fluorescence;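 active = compounds giving 40% or more inhibition at 20 µM in any one of the three replicates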;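 note: inhibitors lower the FAM signal released by uracil excision and alkaline cleavage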
# Hits are given with their value; n = inactive; x = not tested or not shown.
SMILES,PfG6PD inh,APOBEC3A inh,A3G deaminase,PfM18AAP inh-1,CR mimetic SO,PfM18AAP inh-2,CTSL1 confirm,A3G conf,others
CCOc1ccccc1C(=O)N1c2ccccc2Sc2ccccc21,n,n,n,n,57,x,x,x,Superoxide pick=n;DHE fluor count=n
COc1ccc(/C=C2\SC(N3CCCCC3)=NC2=O)cc1,n,n,n,n,55,x,x,x,Superoxide pick=n;DHE fluor count=n
COc1ccccc1-c1nnc(NC(=O)c2ccc(S(=O)(=O)N3CCOCC3)cc2)o1,n,n,n,n,n,x,x,x,Superoxide pick=n;DHE fluor count=n
FC(F)(F)c1ccccc1/C=N/Nc1ccccn1,n,n,n,n,n,x,x,x,
COc1ccc(NC(=O)c2ccc3c(c2)NC(=O)CS3)cc1S(=O)(=O)Nc1ccc(Br)cc1,n,n,55,32,n,n,n,30,UDG A3G counter=n
COc1ccc(-c2noc(CCC(=O)NCCc3ccccc3)n2)cc1,n,n,n,n,n,x,x,x,
COC(=O)c1ccc2c(c1)nc(C)n2CCO,n,n,n,n,n,x,x,x,
COc1ccc(CN2C(=O)C(CC(=O)NC3CCCCC3)CC(C(=O)N(C(C)C)C(C)C)=C2C)cc1 (stereo unspecified),n,x,x,x,x,x,x,x,
c1nc(N2CCCC2)c2[nH]cnc2n1,n,n,n,n,n,x,x,x,
CN(CC(=O)Nc1n[nH]c(=S)s1)S(=O)(=O)c1cccc2cccnc12,n,n,75,51,n,n,n,95,UDG A3G counter=n
COC(=O)C(C)Sc1n[nH]c(=S)s1 (stereo unspecified),n,n,84,37,n,n,n,84,UDG A3G counter=n
COc1ccc(OC)c(CCNC(=O)Cn2sc3nc(C)cc(C)c3c2=O)c1,x,n,63,51,n,n,n,78,
COc1cc(-c2nc(=S)[nH][nH]2)cc(OC)c1OC,n,n,62,35,n,n,n,94,UDG A3G counter=n
COc1cc(/C=N/n2c(-c3ccccc3)n[nH]c2=S)cc(OC)c1O,n,n,48,32,n,n,n,64,UDG A3G counter=n
COc1ccc(/C=C2\CCC(C3CCCC3)C2=O)cc1 (stereo unspecified),n,n,n,n,n,x,x,x,
Cc1cc(Cl)ccc1-n1c(-c2cccnc2)n[nH]c1=S,n,n,n,n,n,x,x,x,
S=c1[nH]c(-c2ccccc2)cn1/N=C/c1cccnc1,n,n,50,62,n,57,n,73,UDG A3G counter=n
Cc1ccc(/C=C2/Sc3ccc(C(=O)NCCN4CCOCC4)cc3NC2=O)cc1,n,n,n,n,n,x,x,x,
COc1ccc(Cl)cc1S(=O)(=O)N1CCCC1=O,n,n,n,n,n,x,x,x,Superoxide pick=n;DHE fluor count=n
O=C1NC(=S)SC1=C1CCCC1,n,62,n,36,n,n,n,x,APOBEC3A confirm=58;UDG ctr A3A=n
COC(=O)[C@H](CC(C)C)NC(=O)c1cc2c(cn1)[nH]c1ccccc12,n,n,58,39,n,n,n,63,
COc1ccc(C(=O)N2CCN(c3cccc(Cl)c3)CC2)c(OC)c1,n,n,n,n,n,x,x,x,Superoxide pick=n;DHE fluor count=n
CCOC(=O)N1CCc2c(sc(N)c2C#N)C1,n,n,49,39,n,n,n,36,
C=CCn1c(-c2sc3nc(C)cc(C)c3c2N)n[nH]c1=S,n,n,49,43,n,n,n,77,UDG A3G counter=n
CCN1CCN(C(=S)c2ccc(Cl)cc2)CC1,81,n,68,44,n,36,n,75,UDG A3G counter=n
SMILES,PfG6PD inh,APOBEC3A inh,A3G deaminase,PfM18AAP inh-1,CR mimetic SO,PfM18AAP inh-2,CTSL1 confirm,A3G conf,others
NNC(=O)c1cc2c(s1)CCCCCC2,n,n,n,n,n,x,x,x,
CCCC(C)c1nnc(NC(=O)C2CC(=O)N(CCc3ccc(F)cc3)C2)s1 (stereo unspecified),n,n,45,41,n,n,n,22,UDG A3G counter=n
CCCC[n+]1c2ccccc2cc2ccccc21,n,55,n,38,n,n,n,x,APOBEC3A confirm=48;UDG ctr A3A=n
CCC[n+]1c2ccccc2cc2ccccc21,n,47,n,47,n,n,n,x,APOBEC3A confirm=42;UDG ctr A3A=n
Cc1ccc(-c2nn(CC(=O)NN3CCOCC3)c(=O)c3ccccc23)cc1,n,n,n,n,n,x,x,x,
CCn1c2ccccc2c2cc(NC(=O)C(C)C)ccc21,n,n,n,n,n,x,x,x,Superoxide pick=n;DHE fluor count=n
O=C(COc1ccc(Cl)cc1)Nc1nc(-c2ccncc2)cs1,n,n,42,35,n,n,n,n,
CC1CCC/C(=C\c2ccc(O)cc2)C1=O (stereo unspecified),n,n,n,x,n,x,x,x,
CCCC(=O)Nc1ccc2c(c1)c1ccccc1n2CC,n,n,n,n,n,x,x,x,Superoxide pick=n;DHE fluor count=n
CC(=O)OCC=C1CCC2C3CC(C)C4=CC(=O)CCC4(C)C3C(O)CC12C (stereo unspecified),n,x,x,x,x,x,x,x,
O=C(COc1ccc(F)cc1)Nc1ccccc1N1CCOCC1,n,n,n,x,n,x,x,x,
O=C1/C(=C\c2cccc(O)c2O)SC(=S)N1Cc1ccccc1,n,n,62,58,n,n,n,59,UDG A3G counter=n
Cc1ccc(NCC(=O)c2ccccc2)cc1Cl,n,n,n,n,n,x,x,x,
CSCC[C@H](NC(=O)[C@H](Cc1ccccc1)n1c(=O)[nH]c2ccccc2c1=O)C(=O)N1CCC[C@H]1C(=O)O,n,n,n,n,n,x,x,x,
O=S(=O)(O)c1cc(O)c2c(O)c(N=Nc3cc(Cl)ccc3O)c(S(=O)(=O)O)cc2c1,n,91,n,45,n,29,n,x,APOBEC3A confirm=90;UDG ctr A3A=n
CCN1/C(=C/c2cc[n+](CCCS(=O)(=O)[O-])c3ccccc23)Sc2ccccc21,n,76,n,33,n,n,n,x,APOBEC3A confirm=69;UDG ctr A3A=n
Cn1cnc(C(=O)N2CCc3ccccc3C2)c1C(=O)N1CCc2ccccc2C1,n,n,n,x,n,x,x,x,
CC(=O)N1CCN(C(=O)c2ccc3c(c2)S(=O)(=O)c2ccccc2C3=O)CC1,n,n,n,n,47,x,x,x,Superoxide pick=n;DHE fluor count=n

# Compound activity as filed in PubChem BioAssay.
